Experimental data from PubChem BioAssay (EPA / NIEHS).
Records with an inconclusive call do not appear. Where a structure was tested more than once in an assay, its records may differ in their call. Activity calls are given as the source filed them. Rule for the calls, unless noted: active = hit-call score of the fitted dose curve at least 0.9, where 1 is the maximum; inactive = score below 0.9.

How the values were obtained:
[1] = read-out: Interleukin-8 (IL8), CXCL8 (gene 3576); assay: BSK_3C_IL8: BioMAP Diversity Plus: 3C Assay for Interleukin-8 (IL8) Biomarker Activity (AID 2283020); details: primary human endothelial cells (HUVEC); actives raise or lower the signal
How it was run: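 Using DMSO-treated wells as the baseline, bidirectional curve fitting was applied to ELISA-measured IL-8 from human umbilical vein endothelial cultures sampled 24 h after compound addition.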

[2] = read-out: Monokine induced gamma interferon (MIG), CXCL9 (gene 4283); assay: BSK_3C_MIG: BioMAP Diversity Plus: 3C Assay for Monokine induced gamma interferon (MIG) Biomarker Activity (AID 2283021); details: primary human endothelial cells (HUVEC); actives raise or lower the signal
How it was run: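 ELISA-measured MIG in dosed HUVEC 3C cultures at 24 h, analysed by bidirectional fitting with DMSO defining baseline activity.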

[3] = BSK_3C_SRB: Viability Assessment in the BioMAP Diversity Plus: 3C Assay (AID 2283023); details: primary human endothelial cells (HUVEC);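 note: fitted both ways against DMSO so a hit may be signal rise or drop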
How it was run: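 Human umbilical vein endothelial cells in the 3C system, treated 24 h. Total protein measured by 0.1% sulforhodamine B staining after 10% TCA fixation, read at 560 nm; bidirectional fit versus DMSO.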

[4] = read-out: Matrix Metallopeptidase 1 (MMP1), MMP1 (gene 4312); assay: BSK_BE3C_MMP1: BioMAP Diversity Plus: BE3C Assay for Matrix Metallopeptidase 1 (MMP1) Biomarker Activity (AID 2283024); details: primary human bronchial epithelial cells; actives raise or lower the signal
How it was run: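 In this multiplexed primary-cell system, human bronchial epithelium received chemicals for 24 h before an ELISA for MMP1. Values reflect bidirectional fits normalised to the DMSO baseline.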

[5] = BSK_3C_Vis: BioMAP Diversity Plus: 3C Assay for Morphology Visualization (AID 2283025); details: primary human endothelial cells (HUVEC);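 note: fitted both ways so gain or loss versus DMSO counts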
How it was run: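 Light-microscopy morphology readout, 24 h exposure, human primary umbilical vein endothelium; analysed relative to DMSO with bidirectional fitting.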

[6] = read-out: Pselectin, SELP (gene 6403); assay: BSK_4H_Pselectin: BioMAP Diversity Plus: 4H Assay for Pselectin Biomarker Activity (AID 2283026); details: primary human endothelial cells (HUVEC); actives raise or lower the signal
How it was run: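 Bidirectional fits against DMSO gave the endpoint. Cells: primary human umbilical vein endothelium, chemical-treated for 24 h before ELISA detection of P-selectin.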

[7] = BSK_4H_SRB: Viability Assessment in the BioMAP Diversity Plus: 4H Assay (AID 2283027); details: primary human endothelial cells (HUVEC);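 note: cells exposed to compound for 24 h before staining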
How it was run: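 Cytotoxicity read-out in primary human endothelial cells: after 24 h compound exposure, cells were TCA-fixed (10%), stained with 0.1% SRB and absorbance taken at 560 nm. Values fitted in both directions relative to DMSO.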

[8] = BSK_BE3C_SRB: Viability Assessment in the BioMAP Diversity Plus: BE3C Assay (AID 2283028); details: primary human bronchial epithelial cells
How it was run: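 Human bronchial epithelial primary cells in confluent culture, 24 h after chemical dosing; total protein by 0.1% SRB staining after 10% TCA fixation, read at 560 nm. Bidirectional fitting versus DMSO baseline.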

[9] = read-out: Thrombomodulin, THBD (gene 7056); assay: BSK_3C_Thrombomodulin: BioMAP Diversity Plus: 3C Assay for Thrombomodulin Biomarker Activity (AID 2283029); details: primary human endothelial cells (HUVEC); actives raise or lower the signal
How it was run: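 In a multiplexed primary-cell system, human umbilical vein endothelium received chemical and was assayed 24 h later for thrombomodulin by ELISA. Parallel cultures were SRB-stained (0.1% SRB after 10% TCA fixation, read at 560 nm) to flag cytotoxicity.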

[10] = read-out: Urokinase-type plasminogen activator receptor (uPAR), PLAUR (gene 5329); assay: BSK_4H_uPAR: BioMAP Diversity Plus: 4H Assay for Urokinase-type plasminogen activator receptor (uPAR) Biomarker Activity (AID 2283030); details: primary human endothelial cells (HUVEC); actives raise or lower the signal
How it was run: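 Human umbilical vein endothelial cells in the 4H system, 24 h after chemical dosing. Cell-surface uPAR measured by ELISA, fitted in both directions versus DMSO; cytotoxicity checked by SRB total protein in parallel cultures.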

[11] = read-out: Vascular endothelial growth factor receptor 2 (Homo sapiens) (UniProt P35968); assay: BSK_4H_VEGFRII: BioMAP Diversity Plus: 4H Assay for Vascular endothelial growth factor receptor 2 (VEGFR2) Biomarker Activity (AID 2283031); details: primary human endothelial cells (HUVEC); actives raise or lower the signal
How it was run: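 Primary human umbilical vein endothelial cells (4H system), 24 h exposure; cell-surface VEGFR2 measured by ELISA. Bidirectional fitting versus DMSO; cytotoxicity checked in parallel by SRB total-protein staining.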

[12] = read-out: Human Leukocyte Antigen - DR isotype (HLADR), HLA-DRA (gene 3122); assay: BSK_BE3C_HLADR: BioMAP Diversity Plus: BE3C Assay for Human Leukocyte Antigen - DR isotype (HLADR) Biomarker Activity (AID 2283032); details: primary human bronchial epithelial cells; actives raise or lower the signal
How it was run: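 BioMAP BE3C format: human bronchial epithelium, 24 h compound treatment, ELISA detection of HLA-DR, with bidirectional analysis relative to DMSO.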

[13] = read-out: Vascular cell adhesion molecule 1 (VCAM1), VCAM1 (gene 7412); assay: BSK_4H_VCAM1: BioMAP Diversity Plus: 4H Assay for Vascular cell adhesion molecule 1 (VCAM1) Biomarker Activity (AID 2283033); details: primary human endothelial cells (HUVEC); actives raise or lower the signal;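 note: cell-surface VCAM-1 protein measured by ELISA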
How it was run: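 In this human endothelial (HUVEC) system, biomarker ELISA was run 24 h after compound addition, and total protein in parallel wells was assessed by SRB at 560 nm; DMSO served as negative control.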

[14] = read-out: Interferon-gamma inducible Protein 10 (IP10), CXCL10 (gene 3627); assay: BSK_BE3C_IP10: BioMAP Diversity Plus: BE3C Assay for Interferon-gamma inducible Protein 10 (IP10) Biomarker Activity (AID 2283034); details: primary human bronchial epithelial cells; actives raise or lower the signal
How it was run: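 BE3C cells (human bronchial epithelial, primary); 24 h exposure; ELISA for IP-10; DMSO-referenced bidirectional fit.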

[15] = read-out: Monokine induced gamma interferon (MIG), CXCL9 (gene 4283); assay: BSK_BE3C_MIG: BioMAP Diversity Plus: BE3C Assay for Monokine induced gamma interferon (MIG) Biomarker Activity (AID 2283035); details: primary human bronchial epithelial cells; actives raise or lower the signal;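 note: MIG protein measured by ELISA in BE3C cultures after 24 h of dosing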
How it was run: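 ELISA quantified MIG after 24 h exposure of primary bronchial epithelial cultures, analysed in both directions relative to DMSO. Cytotoxicity tracked in parallel cultures by sulforhodamine B staining.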

[16] = read-out: Transforming growth factor beta 1 (TGFb1), TGFB1 (gene 7040); assay: BSK_BE3C_TGFb1: BioMAP Diversity Plus: BE3C Assay for Transforming growth factor beta 1 (TGFb1) Biomarker Activity (AID 2283036;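 note: TGF-b1 protein level measured by ELISA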); details: primary human bronchial epithelial cells; actives raise or lower the signal
How it was run: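 TGF-b1 measured via ELISA, 24 h after chemical dosing of human bronchial epithelial cells (BE3C). Overt cytotoxicity assessed in parallel by SRB (0.1%, TCA-fixed, 560 nm); analysis bidirectional relative to DMSO.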

[17] = read-out: Plasminogen activator inhibitor-1 (PAI1), SERPINE1 (gene 5054); assay: BSK_BE3C_PAI1: BioMAP Diversity Plus: BE3C Assay for Plasminogen activator inhibitor-1 (PAI1) Biomarker Activity (AID 2283037); details: primary human bronchial epithelial cells; actives raise or lower the signal
How it was run: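 In this multiplexed primary-cell system, bronchial epithelial cells receive test chemical and are sampled at 24 h. PAI-1 is read by ELISA, with DMSO serving as negative control for bidirectional fitting.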

[18] = read-out: urokinase plasminogen activator (uPA), PLAU (gene 5328); assay: BSK_BE3C_uPA: BioMAP Diversity Plus: BE3C Assay for urokinase plasminogen activator (uPA) Biomarker Activity (AID 2283038); details: primary human bronchial epithelial cells; actives raise or lower the signal;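 note: uPA protein level quantified by ELISA in cell cultures; uPA read one day after compound addition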
How it was run: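 Primary human bronchial epithelial cells, uPA measured by ELISA 24 h after dosing. Bidirectional change relative to DMSO; cytotoxicity checked in parallel cultures by sulforhodamine B total-protein staining.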

[19] = target: human Vitamin D Receptor (VDR), VDR (gene 7421) (UniProt P11473); assay: ATG_VDR_TRANS: Attagene TRANS-FACTORIAL HepG2 Assay for human Vitamin D Receptor (VDR) (AID 2283022; active = hit-call score of the fitted dose curve at least 0.9, where 1 is the maximum)
Chain of human Vitamin D Receptor (VDR), VDR (gene 7421) (P11473 whole entry, looked up, the tested form may be a part): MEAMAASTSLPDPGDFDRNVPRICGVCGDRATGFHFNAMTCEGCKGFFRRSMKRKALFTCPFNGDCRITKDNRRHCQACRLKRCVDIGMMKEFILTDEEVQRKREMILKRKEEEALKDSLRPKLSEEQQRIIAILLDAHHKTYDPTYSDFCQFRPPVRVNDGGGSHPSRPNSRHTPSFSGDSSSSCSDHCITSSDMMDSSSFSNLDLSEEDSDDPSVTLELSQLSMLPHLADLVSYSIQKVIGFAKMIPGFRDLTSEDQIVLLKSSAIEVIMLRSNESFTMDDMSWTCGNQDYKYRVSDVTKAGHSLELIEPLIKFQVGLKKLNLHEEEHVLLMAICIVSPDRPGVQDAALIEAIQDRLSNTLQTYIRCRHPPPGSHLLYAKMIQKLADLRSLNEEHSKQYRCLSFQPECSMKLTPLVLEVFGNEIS
How it was run: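 HepG2 cells were transiently transfected with GAL4-UAS reporter units and a chimeric VDR-Gal4 construct, then dosed for 24 hours. Reporter mRNA was quantified by RT-PCR, fluorescent labeling, HpaI digestion and capillary electrophoresis; gain of signal analysed vs DMSO.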

Measured: AC50

CC=CC(=O)C1=C(C)C=CCC1(C)C
inactive: [1] | [2] | [3] | [4] | [5] | [6] | [7] | [8] | [9] | [10] | [11] | [12] | [13] | [14] | [15] | [16] | [17] | [18]

CC(C)(C)c1cccc(O)c1
inactive: [1] | [2] | [19] | [3] | [4] | [5] | [6] | [7] | [8] | [9] | [10] | [12] | [13] | [14] | [15] | [16] | [17] | [18]

c1ccc(OCCOc2ccccc2)cc1
inactive: [1] | [2] | [19] | [3] | [4] | [6] | [7] | [8] | [9] | [10] | [12] | [13] | [14] | [15] | [17] | [18]
active: [4] 0.0654 µM

Nc1ccc(N)c([N+](=O)[O-])c1
inactive: [1] | [2] | [3] | [4] | [5] | [6] | [7] | [8] | [9] | [10] | [12] | [13] | [14] | [15] | [16] | [17] | [18]

CC(C)Cc1ccc(C(C)C(=O)O)cc1 (centres undefined)
active: [1] 0.0158 µM
inactive: [2] | [3] | [4] | [5] | [6] | [7] | [8] | [9] | [10] | [12] | [13] | [14] | [15] | [16] | [17] | [18]

CC1=CC(C)C(C=O)C(C)C1 (centres undefined) (tested in a mixture with another compound)
inactive: [1] | [2] | [3] | [4] | [5] | [6] | [7] | [8] | [9] | [10] | [12] | [13] | [14] | [15] | [16] | [17] | [18]
